Assay [1] in a line: E. coli DRC41 culture turbidity changes, primary screen, E. coli filamentation inducer project, strain DRC41, OD650, 48 h (AID 1152).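 Also: E. coli MC1000 strain DRC41 lacking acrAB efflux pump and sulA.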 The conditions noted are these: E. coli DRC41 (acrAB sulA), higher = more signal, called active from +8 up or from −8 down.
The nature of assay [2]: small-molecule binders of probe aLefty1, primary screen, biochemical, small-molecule microarray, 635/667 nm fluorescence (AID 1153).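 Also: score merges spot fluorescence with signal-to-noise ratio from the scanned slide images.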 To be noted: higher = more signal.
The nature of assay [3]: PSAC antagonists in infected red cells, primary screen, cell-based, P. falciparum Indochina, OD700, 1 h (AID 1154). To be noted: P. falciparum Indochina infected RBC osmotic lysis, higher = more signal, called active from +8 up or from −8 down.
Assay [4] in a line: PSAC antagonists in infected red cells, primary screen, cell-based, P. falciparum Indochina, OD700, 2 h (AID 1155).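 Also: lysis reports solute entry through the parasite surface anion channel PSAC; channel blockers reduce lysis of infected cells.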 To be noted: P. falciparum Indochina infected erythrocytes, osmotic lysis OD700; higher = more signal, called active from +8 up or from −8 down.
Assay [5] in a line: osmotic lysis modulators in infected erythrocytes, primary screen, PSAC antagonist project, cell-based, P. falciparum Indochina, OD700, 3 h (AID 1156). The conditions noted are these: higher = more signal, called active from +8 up or from −8 down.
The nature of assay [6]: PSAC antagonists in infected red cells, primary screen, cell-based, P. falciparum Indochina, OD700, 18 h (AID 1157). The conditions noted are these: P. falciparum Indochina infected erythrocytes, osmotic lysis OD700, 18 h; higher = more signal, called active from +8 up or from −8 down.
The nature of assay [7]: modulators of S6 phosphorylation in cells, primary screen, cell-based, A549, cytoblot, luminescence, serum-stimulated (AID 1158).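 Also: serum-stimulated A549 lung adenocarcinoma cells; signal is phosphorylated S6 detected by cytoblot immunostaining with HRP secondary.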 The conditions noted are these: A549 phospho-S6 cytoblot, 5 h, higher = more signal.
The target in assay [8] is NADPH oxidase 2 (Homo sapiens) (UniProt P04839). Put plainly: NOX2-dependent H2O2 signal modulators, primary screen, NOX inhibitor project, cell-based, HEK293-NOX2, PMA-stimulated, Amplex Red fluorescence (AID 1159). Also: test concentration not given here. To be noted: 45 min, higher = more signal, called active from +8 up or from −8 down.
The target of assay [9] is NADPH oxidase 4 (Homo sapiens) (UniProt Q9NPH5). Put plainly: NOX4-dependent H2O2 signal modulators, primary screen, NOX inhibitor project, cell-based, HEK293-NOX4, tetracycline-induced, Amplex Red fluorescence (AID 1160). The conditions noted are these: 45 min, higher = more signal, called active from +8 up or from −8 down.
The target of assay [10] is NADPH oxidase 5 (Homo sapiens) (UniProt Q96PH1). Kind of assay: NOX5-dependent H2O2 signal modulators, primary screen, NOX inhibitor project, cell-based, HEK293-NOX5, Amplex Red fluorescence (AID 1161). To be noted: HEK293-NOX5, ionomycin, 45 min, higher = more signal.
Assay [11] in a line: A549 cell viability effects, profiling panel, calcein-AM fluorescence, 48 h, basal (AID 1162). Also: test concentration not given here. The conditions noted are these: higher = more signal.
Assay [12] is described as follows: adipocyte viability effects, profiling panel, cell-based, 3T3-L1 adipocytes, calcein-AM fluorescence, 48 h, basal (AID 1163). Also: test concentration not given here. The conditions noted are these: 3T3-L1 adipocytes viability, higher = more signal.
The nature of assay [13]: HepG2 cell viability effects, profiling panel, calcein-AM fluorescence, 48 h, basal (AID 1164). Also: test concentration not given here. To be noted: higher = more signal.
Assay [14] can be described thus: MM1S cell viability effects, profiling panel, calcein-AM fluorescence, 48 h, basal (AID 1165).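 Also: viability of MM1S multiple myeloma cells under basal unstimulated conditions; test concentration not given here.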 To be noted: higher = more signal.
Assay [15] is described as follows: basal RPMI8226 viability, no added stimulus, profiling panel, cell-based, calcein-AM fluorescence, 48 h, PK04 Diversity Set (AID 1166).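 Also: cells grown under basal conditions without added stimulus; test concentration not given here.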 To be noted: RPMI8226 myeloma viability, higher = more signal.
Assay [16] can be described thus: basal HepG2 mitochondrial membrane potential changes, profiling panel, cell-based, JC-1 fluorescence, 24 h, 100 nL compound (AID 1167). Also: test concentration not given here. The conditions noted are these: higher = more signal.
Assay [17] is described as follows: basal 3T3-L1 adipocyte mitochondrial potential changes, profiling panel, cell-based, JC-1 fluorescence, 3T3-L1 adipocytes, 24 h, 100 nL compound (AID 1168). Also: test concentration not given here. The conditions noted are these: JC-1 mitochondrial fluorescence, higher = more signal, called active from +8 up or from −8 down.
Assay [18] in a line: basal RPMI8226 mitochondrial membrane potential changes, profiling panel, cell-based, JC-1 fluorescence, 24 h, 100 nL compound (AID 1169). Also: test concentration not given here. The conditions noted are these: RPMI8226 myeloma, JC-1 mitochondrial potential fluorescence, higher = more signal.
A short description of assay [19]: basal MM1S mitochondrial membrane potential changes, profiling panel, cell-based, JC-1 fluorescence, 24 h, 100 nL compound (AID 1170). Also: test concentration not given here. The conditions noted are these: higher = more signal.
Assay [20] in a line: A549 lung cancer cell viability effects, profiling panel, resazurin fluorescence, 24 h, PK04 Diversity Set (AID 1171). Also: test concentration not given here. The conditions noted are these: higher = more signal, called active from +8 up or from −8 down.

For four compounds, z-score and composite z-score results are on record in PubChem BioAssay.

Activity calls are given as the source filed them.

Chain of NADPH oxidase 4 (Homo sapiens) (Q9NPH5 whole entry, looked up): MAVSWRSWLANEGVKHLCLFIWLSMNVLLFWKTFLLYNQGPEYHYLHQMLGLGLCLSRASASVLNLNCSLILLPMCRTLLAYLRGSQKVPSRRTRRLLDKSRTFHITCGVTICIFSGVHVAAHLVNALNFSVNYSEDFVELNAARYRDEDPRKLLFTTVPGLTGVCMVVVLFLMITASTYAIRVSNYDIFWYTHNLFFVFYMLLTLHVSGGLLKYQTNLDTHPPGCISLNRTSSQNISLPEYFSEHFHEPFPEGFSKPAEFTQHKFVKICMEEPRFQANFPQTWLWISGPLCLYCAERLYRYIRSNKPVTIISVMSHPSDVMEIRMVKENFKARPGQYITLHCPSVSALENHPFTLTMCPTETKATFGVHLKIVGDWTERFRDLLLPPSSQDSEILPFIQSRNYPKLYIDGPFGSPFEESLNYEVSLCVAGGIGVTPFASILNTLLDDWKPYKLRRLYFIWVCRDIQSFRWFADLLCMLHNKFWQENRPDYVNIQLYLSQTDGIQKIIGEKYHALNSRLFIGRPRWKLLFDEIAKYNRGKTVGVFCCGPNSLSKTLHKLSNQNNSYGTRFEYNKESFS
Chain of NADPH oxidase 2 (Homo sapiens) (P04839 whole entry, looked up): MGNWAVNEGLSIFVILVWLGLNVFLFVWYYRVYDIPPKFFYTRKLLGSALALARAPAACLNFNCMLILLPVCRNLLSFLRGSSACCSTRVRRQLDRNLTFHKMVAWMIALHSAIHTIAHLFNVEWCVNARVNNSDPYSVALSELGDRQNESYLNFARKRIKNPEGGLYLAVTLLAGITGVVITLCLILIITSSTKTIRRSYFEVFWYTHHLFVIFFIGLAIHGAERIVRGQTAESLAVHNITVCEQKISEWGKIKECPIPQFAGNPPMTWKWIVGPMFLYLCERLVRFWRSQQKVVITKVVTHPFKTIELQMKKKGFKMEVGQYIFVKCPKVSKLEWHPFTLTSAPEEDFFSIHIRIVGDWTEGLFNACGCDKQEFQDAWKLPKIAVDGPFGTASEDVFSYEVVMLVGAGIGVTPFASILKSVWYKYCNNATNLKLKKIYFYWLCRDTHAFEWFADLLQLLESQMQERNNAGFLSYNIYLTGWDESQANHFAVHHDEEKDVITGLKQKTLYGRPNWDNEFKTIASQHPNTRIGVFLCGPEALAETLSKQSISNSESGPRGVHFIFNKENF
Chain of NADPH oxidase 5 (Homo sapiens) (Q96PH1 whole entry, looked up): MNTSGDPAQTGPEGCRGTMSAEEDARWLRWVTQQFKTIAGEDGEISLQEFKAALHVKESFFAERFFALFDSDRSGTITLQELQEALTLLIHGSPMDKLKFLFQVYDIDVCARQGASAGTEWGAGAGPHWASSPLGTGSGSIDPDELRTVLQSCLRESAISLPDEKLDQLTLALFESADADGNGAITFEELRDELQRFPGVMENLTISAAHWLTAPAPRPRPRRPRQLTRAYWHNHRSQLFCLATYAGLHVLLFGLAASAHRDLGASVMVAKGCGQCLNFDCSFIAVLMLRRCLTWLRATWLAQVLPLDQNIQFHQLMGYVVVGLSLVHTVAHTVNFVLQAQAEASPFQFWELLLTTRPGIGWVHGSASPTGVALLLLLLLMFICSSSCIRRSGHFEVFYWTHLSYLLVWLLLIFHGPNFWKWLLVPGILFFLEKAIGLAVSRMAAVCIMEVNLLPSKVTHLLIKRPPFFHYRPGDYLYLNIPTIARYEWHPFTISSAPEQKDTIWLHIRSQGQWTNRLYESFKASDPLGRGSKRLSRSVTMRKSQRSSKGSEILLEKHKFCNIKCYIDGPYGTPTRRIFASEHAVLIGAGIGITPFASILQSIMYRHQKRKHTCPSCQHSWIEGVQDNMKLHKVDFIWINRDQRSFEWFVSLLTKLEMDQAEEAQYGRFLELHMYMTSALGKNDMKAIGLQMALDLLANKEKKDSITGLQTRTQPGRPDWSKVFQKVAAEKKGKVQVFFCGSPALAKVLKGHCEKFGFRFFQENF

In the case of `O=C(CS)NCCCCCCNC(=O)[C@@H]1C[C@@H]2C(=O)N3CCC[C@H]3C(=O)N2[C@@H]1c1ccc(O)cc1`, the z-score in assay [1] was 0.113 (inactive); in [3], 4.95 (inactive); in assay [4], 0.471 (inactive); in assay [5], 2.2 (inactive); in [6], 0.252 (inactive); in assay [7], -0.574. Besides, the z-score was 0.489 (inactive) in assay [8]; -1.38 (inactive) in assay [9]; -0.141 in assay [10]; -1.09 in [11]; 0.519 in [12]; -0.507 in [13]. Besides, the z-score in assay [14] was 0.16; in assay [15], 0.412; in assay [16], -1.57; in assay [17], -0.124 (inactive); in assay [18], 0.653; in [19], 0.0659. Besides, the z-score in [20] is -0.331 (inactive). Also, the composite z-score in assay [2] is -0.55.

With `CC(C)NC(=O)[C@@]1(Cc2ccccc2I)c2ccccc2C(=O)N(Cc2ccccc2)[C@H]1c1ccc(CO)cc1`, the z-score in assay [1] is -0.668 (inactive); in assay [3] it was 4 (inactive); in assay [4], 0.644 (inactive); in assay [5] it was 1.19 (inactive); in [6], 0.374 (inactive); in assay [7], -0.0212. Moreover, the z-score was 1.32 (inactive) in assay [8]; 1.07 (inactive) in [9]; 0.909 in [10]; -0.547 in assay [11]; -0.405 in assay [12]; -0.513 in [13]. Further, the z-score was 0.525 in [14]; -0.651 in assay [15]; 0.798 in [16]; -1.19 (inactive) in assay [17]; -0.638 in assay [18]; -0.715 in [19]. The z-score in assay [20] is 1.29 (inactive). In assay [2], this compound registered a composite z-score of 0.018.

As for `C=CCNC(=O)[C@@H]1[C@H]2C(=O)O[C@H](c3ccccc3)[C@H](c3ccccc3)N2[C@H](c2ccc(O)cc2)[C@@]12C(=O)N(C(=O)OCCOC)c1ccccc12`, the z-score was 0.808 (inactive) in assay [1]; 1.35 (inactive) in assay [3]; -0.27 (inactive) in assay [4]; 0.123 (inactive) in [5]; -1.08 (inactive) in assay [6]; 1.64 in [7]. For the same compound, the z-score was 0.818 (inactive) in [8]; -0.913 (inactive) in [9]; -2.08 in assay [10]; 0.231 in assay [11]; 2.01 in [12]; 0.0902 in assay [13]. In addition, the z-score in assay [14] is -0.549; in assay [15], -1.52; in assay [16], -0.338; in assay [17], 0.951 (inactive); in assay [18], 0.104; in assay [19], -0.0916. Further, the z-score in assay [20] was 0.425 (inactive). Also, in assay [2], the composite z-score came to 0.149.

For `CN1C(=O)C2C(C1=O)C1C=C(CCCO)C2C(c2cccs2)N1C` (stereo not given), the z-score is 0.325 (inactive) in assay [1]; 1.52 (inactive) in assay [3]; 0.326 (inactive) in assay [4]; 1.31 (inactive) in [5]; 0.181 (inactive) in assay [6]; -0.519 in assay [7]. Besides, the z-score in assay [8] is 0.108 (inactive); in assay [9] it was 0.378 (inactive); in assay [10], 1.22; in assay [11], 0.0141; in assay [12], -0.388; in assay [13], 0.174. Also, the z-score in assay [14] was 1.59; in [15] it was 0.664; in [16] it was 0.699; in assay [17] it was 0.617 (inactive); in assay [18], 0.257; in [19] it was -0.852. In addition, the z-score in assay [20] was -0.396 (inactive). For the same compound, the composite z-score in [2] is -0.274.
